High-throughput results: PubChem, NMMLSC
A selection: hits, their analogues and other compounds. The true share with any hit is near 3.5%.
BoNT-F LC inh – BoNT/F light chain protease inhibitors, primary screen, biochemical, flow cytometry, MLPCN library; 0.22% of 360,000 active; Botulinum neurotoxin type F light chain protease (Clostridium botulinum); Multiplex microsphere protease cleavage assay; AID 588497, 2011; inhibition, % at 10 µM; in the data active means inhibition above about 35%, passing the limit was not always enough; inconclusive means no clear call, values can overlap the other calls
BoNT A protease – BoNT/A light chain protease inhibitors, primary screen, biochemical, flow cytometry, MLPCN library. AID 588499, 2011. Botulinum neurotoxin type A light chain protease (Clostridium botulinum A str. ATCC 3502). multiplex microsphere protease substrate cleavage. inhibition, % at 10 µM. 0.17% of 360,000 active
Anthrax LF inh2 – Bacillus anthracis LF protease inhibitors, primary screen, biochemical, multiplex microsphere, MLPCN library. Lethal factor (Bacillus anthracis), P15917. multiplex microsphere protease cleavage assay. 0.12% of 360,000 active. AID 588501, 2011. inhibition, % at 10 µM
Target sequence (P15917 whole entry, looked up): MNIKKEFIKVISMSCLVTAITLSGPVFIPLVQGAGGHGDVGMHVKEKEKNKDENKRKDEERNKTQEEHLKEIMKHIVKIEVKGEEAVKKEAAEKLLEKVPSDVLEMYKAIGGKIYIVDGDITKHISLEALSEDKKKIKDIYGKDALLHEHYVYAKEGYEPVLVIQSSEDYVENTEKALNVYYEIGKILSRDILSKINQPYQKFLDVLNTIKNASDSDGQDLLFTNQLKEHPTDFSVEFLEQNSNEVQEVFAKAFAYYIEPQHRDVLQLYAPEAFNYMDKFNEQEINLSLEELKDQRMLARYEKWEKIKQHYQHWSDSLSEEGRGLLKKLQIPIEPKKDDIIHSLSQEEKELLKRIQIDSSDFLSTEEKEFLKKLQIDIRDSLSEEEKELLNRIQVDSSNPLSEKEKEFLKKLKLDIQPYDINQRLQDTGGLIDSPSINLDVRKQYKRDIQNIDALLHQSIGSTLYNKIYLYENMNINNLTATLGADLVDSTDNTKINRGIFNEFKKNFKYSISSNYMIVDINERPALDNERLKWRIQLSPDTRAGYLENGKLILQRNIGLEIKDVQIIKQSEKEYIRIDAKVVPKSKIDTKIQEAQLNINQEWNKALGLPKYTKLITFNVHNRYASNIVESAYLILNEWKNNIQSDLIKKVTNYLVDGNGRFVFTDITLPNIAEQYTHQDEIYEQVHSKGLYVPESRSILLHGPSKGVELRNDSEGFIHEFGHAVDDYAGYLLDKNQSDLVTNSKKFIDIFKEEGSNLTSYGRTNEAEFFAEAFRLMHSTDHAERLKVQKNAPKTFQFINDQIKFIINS
Autofluor counter – counter-screen for toxin protease inhibitors: compound fluorescence | compound autofluorescence counterscreen, microsphere flow cytometry; hits give high values | AID 624483 | 3.1% of 360,000 active | fluorescence intensity (test concentration not listed); in the data active means fluorescence intensity above about 16000; inconclusive means no clear call, values can overlap the other calls
Hits are given with their value; ! = repeats disagree. Unless noted, no stated cut-off is given here; in the data, active means inhibition above about 30%; inconclusive means no clear call, values can overlap the other calls; inactive means below that.

How did Cc1cc(=O)oc(C)c1C(=O)NCCN1CCOCC1 do in these assays?
BoNT-F LC inh: inactive; BoNT A protease: inconclusive; Anthrax LF inh2: inactive; Autofluor counter: 22773

What do the screens show for `CCCCOC(=O)c1cc(=O)[nH]c2ccccc12`?
BoNT-F LC inh: inactive; BoNT A protease: inactive; Anthrax LF inh2: inactive; Autofluor counter: 22271

How did CC(=O)N1CC(C)Oc2ccc(S(=O)(=O)NC(CC(=O)O)c3ccccc3)cc21 (configuration not stated) do in these assays?
BoNT-F LC inh: inactive; BoNT A protease: inactive; Anthrax LF inh2: inactive; Autofluor counter: inactive

How did O=C(OCC(=O)N1CCN(c2ccccc2)CC1)c1cccc(Cl)c1 do in these assays?
BoNT-F LC inh: inactive; BoNT A protease: inconclusive; Anthrax LF inh2: inactive; Autofluor counter: 23047

How did COc1cccc(C(=O)NNC2=CC(=O)CC(C)(C)C2)c1 do in these assays?
BoNT-F LC inh: inactive; BoNT A protease: inactive; Anthrax LF inh2: inactive; Autofluor counter: 20933

How did Cn1c(Cc2cccs2)nnc1SCC(=O)N1CCCc2ccccc21 do in these assays?
BoNT-F LC inh: inactive; BoNT A protease: inactive; Anthrax LF inh2: inactive; Autofluor counter: inactive

How did Cc1ccc(S(=O)(=O)N(C)Cc2cc3ccccc3[nH]c2=O)cc1 do in these assays?
BoNT-F LC inh: inactive; BoNT A protease: inactive; Anthrax LF inh2: inactive; Autofluor counter: 22031

What do the screens show for `CCc1noc(C)c1C(=O)OCC(=O)NCc1ccccc1OC`?
BoNT-F LC inh: inactive; BoNT A protease: inactive; Anthrax LF inh2: inactive; Autofluor counter: inactive

How did CCCn1c(NC(=O)c2ccccc2)nc2ccccc21 do in these assays?
BoNT-F LC inh: inactive; BoNT A protease: inactive; Anthrax LF inh2: inactive; Autofluor counter: inactive

Results for O=c1c2c3c(sc2n(CCN2CCCCC2)c(=O)n1Cc1ccco1)CCCCC3 ?
BoNT-F LC inh: inactive; BoNT A protease: inconclusive; Anthrax LF inh2: inactive; Autofluor counter: 27290

How did COc1cc(C(=O)NCCOc2ccc(C)c(C)c2)cc(OC)c1OC do in these assays?
BoNT-F LC inh: inactive; BoNT A protease: inactive; Anthrax LF inh2: inactive; Autofluor counter: inactive

What do the screens show for `O=C(Nc1nccs1)c1cc2sccc2n1Cc1ccc(F)cc1`?
BoNT-F LC inh: inactive; BoNT A protease: inconclusive; Anthrax LF inh2: inactive; Autofluor counter: 16836

What do the screens show for `O=C(c1ccc2c(c1)OCO2)N1CCN(c2ccccn2)CC1`?
BoNT-F LC inh: inactive; BoNT A protease: inactive; Anthrax LF inh2: inactive; Autofluor counter: inactive

Results for Cc1cc(Cl)c(S(=O)(=O)Nc2ccc3c(c2)OCCO3)cc1OCC(=O)NC1CCCCC1 ?
BoNT-F LC inh: inactive; BoNT A protease: inconclusive; Anthrax LF inh2: inactive; Autofluor counter: 19863

How did Cc1cc2oc(=O)cc(CN3CCN(C/C=C/c4ccccc4)CC3)c2cc1O do in these assays?
BoNT-F LC inh: inactive; BoNT A protease: inactive; Anthrax LF inh2: inactive; Autofluor counter: 23462

What do the screens show for `O=C1Nc2ccccc2OC1CC(=O)N1CCN(c2cccc(C(F)(F)F)c2)CC1` (configuration not stated)?
BoNT-F LC inh: inactive; BoNT A protease: inactive; Anthrax LF inh2: inactive; Autofluor counter: 21735

Results for CC1(C)CC(=O)C(C(c2ccco2)C2C(=O)CC(C)(C)CC2=O)C(=O)C1 ?
BoNT-F LC inh: inactive; BoNT A protease: inactive; Anthrax LF inh2: inactive; Autofluor counter: 23157

Results for COc1ccccc1OCCn1ccnc1 ?
BoNT-F LC inh: inconclusive; BoNT A protease: inactive; Anthrax LF inh2: inactive; Autofluor counter: inactive

How did COc1ccc(N2C(=O)CC(SCCc3nc4ccccc4[nH]3)C2=O)cc1 (configuration not stated) do in these assays?
BoNT-F LC inh: inactive; BoNT A protease: inactive; Anthrax LF inh2: inactive; Autofluor counter: 19552

What do the screens show for `O=C(c1ccccc1)c1cn(CC(=O)N2CCCC2)c2ccccc12`?
BoNT-F LC inh: inactive; BoNT A protease: inactive; Anthrax LF inh2: inactive; Autofluor counter: inactive

Results for Cc1ccc(S(=O)(=O)c2cc3c(=O)n4ccccc4nc3n(Cc3ccco3)c2=N)cc1 ?
BoNT-F LC inh: inactive; BoNT A protease: inconclusive; Anthrax LF inh2: inactive; Autofluor counter: 20456

How did O=C(NCc1ccco1)c1ccc(CS(=O)(=O)c2cccc(C(F)(F)F)c2)o1 do in these assays?
BoNT-F LC inh: inactive; BoNT A protease: inactive; Anthrax LF inh2: inactive; Autofluor counter: 22579

How did O=C(Nc1ccc2c(c1)OCCO2)c1cccc(S(=O)(=O)N2CCOCC2)c1 do in these assays?
BoNT-F LC inh: inactive; BoNT A protease: inactive; Anthrax LF inh2: inactive; Autofluor counter: 23080
